MBNL1-CUG inh: MBNL1-poly(CUG) RNA binding inhibition. AID 2675. Q9NR56. 280,000 compounds, 0.036% hits. TR-FRET MBNL1-His/biotin-(CUG)12 binding, 665/545 ratio. Potency, µM (titrated, usually from 57.5 µM), without a hit: top-dose activity change, negative = inhibition, usual class: inhibitors; active = well fitted inhibition curve with a large enough effect in the signal ratio, with a control signal flat, not every such curve was filed as active; inconclusive = small, poorly fitted or top-dose-only effect, or effect the other way, or a change in a side signal; inactive = no such curve, though single readings can be large or run the other way; the % refers to the signal ratio; note: potency is the fitted concentration of half-maximal effect; % is set by controls: 0 for no effect and ±100 for the full control effect
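Ratiometric TR-FRET (665 over 545 nm, excitation 340 nm) tracks disruption of MBNL1-His/biotin-(CUG)12 complex after 60 min at room temperature, with compounds at 92 nM to 58 uM final.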
PTHR1 agonist: agonists of human PTHR1 parathyroid hormone receptor | AID 743266 | 410,000 compounds, 0.075% hits | Q03431 | HEK293 GP2 PTHR1 cells, GloSensor cAMP luminescence, 1 h | Potency, µM (doses to about 115 µM), for inactives: at the top dose activation, actives largely listed as activators; note: potency is the fitted concentration of half-maximal effect; nearly all actives have a fitted effect of over 55% in size
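HEK-293-derived GP2 cells expressing PTHR1 and a GloSensor cAMP reporter, 3,000/well, plated overnight, given luciferin plus IBMX (each 0.5 mM as added) for 1 h at 37 °C, then compound for 1 h at 37 °C. Luminescence was read after 15 min at room temperature.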
Integrin act MD: activates integrin-mediated alleviation for muscular dystrophy; alpha7betagal myoblasts, beta-gal FDG fluorescence, 48 h; Potency, µM (top dose mostly 38.3 µM), for inactives: top-dose activation, actives largely listed as activators; 350,000 compounds, 0.064% hits;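 note: potency is the fitted concentration of half-maximal effect; 100% = response of the positive control SU9516; nearly all actives have a fitted effect of over 60% in size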
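Alpha7betagal+/- myoblasts (passage 13) were plated 16-24 hr, then exposed to compounds (1:260 dilution of DMSO stock) for 48 hours at 37C. After MPER lysis, β-galactosidase reporter activity was read as FDG fluorescence (ex 480/em 540) after 30 minutes.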
CBFb-RUNX1 inh: CBF-beta/RUNX1 interaction disruption; Q01196+Q13951; AlphaScreen CBFb-His/RUNX1-biotin binding, biochemical; Potency, µM (series often up to 59.8 µM), without a hit: top-dose activity, negative = inhibition, hits mostly inhibitors; 230,000 tested, under 10 active; AID 1477; note: % of control where 0% means no effect
Target sequence (Q01196 whole entry, looked up): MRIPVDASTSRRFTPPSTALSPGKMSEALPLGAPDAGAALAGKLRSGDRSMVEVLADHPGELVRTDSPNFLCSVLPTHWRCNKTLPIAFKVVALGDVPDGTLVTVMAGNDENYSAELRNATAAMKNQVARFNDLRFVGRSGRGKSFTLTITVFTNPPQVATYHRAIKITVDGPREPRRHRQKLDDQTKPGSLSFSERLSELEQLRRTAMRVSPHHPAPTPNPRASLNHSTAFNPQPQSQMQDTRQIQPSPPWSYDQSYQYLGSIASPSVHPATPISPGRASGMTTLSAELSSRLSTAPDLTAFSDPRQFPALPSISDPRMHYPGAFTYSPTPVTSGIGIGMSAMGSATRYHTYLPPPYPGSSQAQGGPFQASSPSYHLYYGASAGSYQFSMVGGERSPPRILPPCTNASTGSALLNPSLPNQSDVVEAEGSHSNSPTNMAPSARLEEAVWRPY
Target sequence (Q13951 whole entry, looked up): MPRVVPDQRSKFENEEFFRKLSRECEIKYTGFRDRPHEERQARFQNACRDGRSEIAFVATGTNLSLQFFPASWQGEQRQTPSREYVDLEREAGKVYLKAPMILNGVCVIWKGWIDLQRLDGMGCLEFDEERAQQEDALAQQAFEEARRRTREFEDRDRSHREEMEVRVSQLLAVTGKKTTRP
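CBFb-His/RUNX1-biotin, 30 nM each, preincubated 20 min RT; compound 15 min RT; Ni + streptavidin beads 50 ng each, 90 min RT; AlphaScreen read.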
D3 ag: activates the human D3 dopamine receptor; 410,000 compounds, 0.58% hits; max activation, %; P35462; D3R DiscoveRx beta-arrestin cells, luminescence, 90 min; AID 652048; in the data active = max activation above about 30%; note: 0% is about no effect
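Agonist mode: compounds and dopamine controls were applied to plated cells for 90 min at 37 degrees C after an overnight attachment at 1500 cells/well. Luminescent read-out followed 30 - 60 minutes at room temperature with DiscoveRx detection reagent.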
D3 antag: D3 dopamine receptor (human) antagonism; 360,000 compounds, 2.5% hits; max response, negative = inhibition, %; P35462; D3R cells, DiscoveRx beta-arrestin luminescence, antagonist mode; stronger effect = lower value; in the data active = max response below about -50%; inconclusive = no clear call, values can overlap the other calls; note: % is set by controls: 0 for no effect and ±100 for the full control effect
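Cells expressing the human receptor were seeded at 1500 cells/well, incubated overnight at 37 degrees C in 5% CO2, then exposed to library compounds with dopamine controls for 90 minutes at 37 degrees C before luminescent detection.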
* = called active by the depositor; i = inactive; ? = inconclusive; . = no result given; ! = not active in a repeat; [ ] = another dose, or the depositor's remark. A selection: hits, their analogues and other compounds. The true share with any hit is near 2.8%. Unless noted, calls come from the whole dose curve; as a rule, active = well fitted curve in the direction sought with a large enough effect; inconclusive = small, poorly fitted or top-dose-only effect, or another doubt; inactive = no such curve, though single readings can be large; an effect the other way counts as inactive or inconclusive.

SMILES	MBNL1-CUG inh	PTHR1 agonist	Integrin act MD	CBFb-RUNX1 inh	D3 ag	D3 antag
OC(COc1cccc2ccccc12)CN1CCOCC1 (stereo not drawn)	.	-18.6%	27.8%	.	-10.3	-18.3
CCN(CC)S(=O)(=O)c1cccc(C(=O)Nc2sc3c(c2C#N)CCC(C)C3)c1 (stereo not drawn)	.	-25.2%	.	.	-9.9	.
COc1ccc(-c2oc3ncnc(NCCCN(C)C)c3c2-c2ccc(OC)cc2)cc1	?	i	-72.3%	.	-17.2	-104.3*
O=C(Nc1cc(Cl)ccc1-n1cncn1)c1ccc(Br)o1	.	-0.8%	-27.7%	.	1.0	19.4
Cc1ccc2[nH]nc(C(=O)N3CCCC(C(=O)c4ccc(Cl)cc4)C3)c2c1 (stereo not drawn)	-8.3%	-16.4%	3.4%	12.2%	34.3*	33.3
COc1ccc(-n2nnc3c(=O)n(CC(=O)Nc4cc(C)on4)cnc32)cc1OC	6.7%	-1.4%	0.0%	-3.9%	15.0	19.8
C1=C(c2ccccc2)CCN(c2nc3ccccc3n3cnnc23)C1	?	0.2%	-12.2%	0.1%	-6.4	-70.5*
COc1cc(OC)nc(Nc2nc(C(N)COCc3ccccc3)cs2)n1 (stereo not drawn)	.	i	.	.	-6.0	-74.0*
OC(COc1cccc2ccccc12)CN1CCN(c2ccccc2)CC1 (stereo not drawn)	-3.0%	-31.5%	2.3%	-8.4%	34.9*	-54.4*
O=C(CSc1nnc(-c2ccc(O)cc2)o1)Nc1ccccc1Br	1.0%	i	9.3%	.	1.2	-9.6
CNC1C(OC2C(O[C@@H]3C(O)C(O)[C@@H](N=C(N)N)C(O)C3N=C(N)N)OC(C)[C@@]2(O)CO)OC(CO)C(O)C1O (stereo partly drawn)	.	.	.	0.6%	.	.
Cc1ccc(S(=O)(=O)c2nc(-c3ccccc3)oc2NCCCN2CCOCC2)cc1	-9.6%	-20.7%	30.5%	-11.2%	-15.6	-75.9*
CC(C)(CO)[C@@H](O)C(=O)NCCCC(=O)O	.	.	.	.	9.9	.
CCC(C)Sc1cccc(-c2nc3ccc(C)cn3c2NC2CCCCC2)c1 (stereo not drawn)	.	-86.8%	-33.8%	.	53.3*!	64.2
Cc1ccc(NC(=O)Cn2c(=O)n(CCCCC(=O)NCCc3ccccc3)c(=O)c3ccccc32)cc1	.	-8.7%	.	.	-2.7	.
O=C(CNCc1ccccc1Cl)Nc1ccccc1N1CCCCC1	-5.3%	-61.7%	-12.6%	7.3%	-23.6	-60.2*
CCOC(=O)c1c(-c2ccccc2)csc1NC(=O)c1cc(-c2cccc(OC)c2)on1	.	39.8µM*	.	.	10.1	.
COC(=O)C1CCN(C(=O)COc2ccc(S(=O)(=O)N3CCOCC3)cc2Cl)CC1	.	-6.1%	9.2%	.	62.8*	-2.1
Cc1ccc(NC(=O)Cn2c(=O)n(Cc3nc(-c4ccccc4)no3)c(=O)c3cc4c(cc32)OCO4)cc1F	.	i	.	.	-2.4	.
O=C(CSc1nnc2c(n1)[nH]c1ccccc12)Nc1nncs1	?	-2.7%	0.0%	.	1.3	-6.5
O=C1C(C=Nc2ccccc2O)=C(O)c2ccccc21	?	-13.6%[57.5 µM]	-22.4%	-4.7%	-7.9	-16.8
CCOc1ccc(C2=CSC3=NCCN23)cc1Cl	0.8%	-1.5%	8.2%	.	5.8	4.0
COc1ccc([N+](=O)[O-])cc1NC(=O)CCN1CCN(c2ccccc2)CC1	3.0%	i	-9.7%	-8.0%	75.2*	-24.5
CN1/C(=C\C=C2/SC(=S)N(CC(=O)O)C2=O)C(C)(C)c2ccccc21	?	-21.2%	-53.4%	?	-15.8	-79.5*
Cc1c(C(=O)NC(=S)Nc2cccnc2)cccc1[N+](=O)[O-]	-2.8%	-0.4%	0.0%	.	-13.8	-64.6*
COc1ccccc1NC(=O)c1cccc(S(=O)(=O)N2CCOCC2)c1	-9.8%	i	14.8%	0.8%	2.8	-51.6*
Cc1cccc(C)c1-n1nnnc1C1c2ccccc2C(=O)N1CCc1ccc(O)cc1 (stereo not drawn)	.	-8.7%	.	.	2.3	-8.4
